Reference: PubChem BioAssay (NCI)
This is part of a sample that, as a whole, favours compounds with a hit. Of some 83,000 tested, about 20% had one in any assay.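 Negative percent growth values reflect cell death: -40 means 40% of the cells present at the start died, and -100 means all died.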 Active and inactive are the calls of the source.

What follows are compounds tested on LOX IMVI melanoma (assay: NCI-60 one-dose screen, 48 h (100 = growth as untreated, 0 = no growth, -100 = all killed)). Details: 10 µM unless noted.
Experimental: Growth inhibition of the LOX IMVI human tumor cell line is measured as a screen for anti-cancer activity. Cells are grown in 96 well plates and exposed to the test compound for 48 hours. Compounds are tested at a single concentration, which is 10^-5 M for most compounds. The reported endpoint is percent growth (GI% or GIPRCNT), where numbers from 0 - 100% represent growth inhibition, and numbers from -100% - 0 represent cell death. For example, a value of 40 represents 60% growth inhibition. A value of 0 means no net growth occurred over the course of the experiment. A value of -40 indicates 40% of cells at the beginning of the experiment died by the end of the experiment. A value of -100 means all cells are dead at the end of the experiment.
NCI-60 Human Tumor Cell Lines Screen was performed using the standard one-dose NCI protocol, which is described in more detail at https://dtp.cancer.gov/discovery_development/nci-60/default.htm.
Compounds with GIPRCNT values below 10 were considered active. Activity score was based on GIPRCNT using the following formula: […]
Score is 0 for GIPRCNT values of 100 or above, 50 for GIPRCNT values of 0, and 100 for GIPRCNT values of -100.

Structure (SMILES) | growth
O=[N+]([O-])c1cccc(-c2nc3sccn3c2-c2ccnc(NCCCNS(=O)(=O)c3ccc(F)cc3)n2)c1 | -21.3% (active)
O=C1C(Cl)=C(Cl)C(=O)c2c1nc1n2CCCC1 | 85.8% (inactive)
O=C(CCCN1CCOCC1)Nc1ccc(Cn2nnc3c2C(=O)c2nnn(Cc4ccc(NC(=O)CCCN5CCOCC5)cc4)c2C3=O)cc1 | -5.71% (active)
CCN(CC)Cc1cc(Nc2c3ccc(Cl)cc3nc3c(C)cccc23)ccc1O | -84.9% (active)
CCOC(=O)/C=C/C(=O)[C@H](CC(C)C)NC(=O)[C@H](Cc1ccccc1)NC(=O)OCc1ccccc1 | -82.9% (active)
COc1ccc2nc3cc(Cl)ccc3c(N3CCN(c4nccc(Nc5ccc(Cl)cc5)n4)CC3)c2c1 | 61.9% (inactive)
CN(CC(=O)N(Cc1ccc(C2CCCCC2)cc1)c1ccc(C(=O)NO)cc1)S(=O)(=O)c1c(F)c(F)c(F)c(F)c1F | -8.7% (active)
COC1=CC(=O)C(OC)=C(OC)C1=O | 84.6% (inactive)
Nc1cc(O)cc2cccnc12 | 51.2% (inactive)
Cn1c2c(Cl)c(Cl)ccc2c2ccn3c(=O)c4ccccc4nc3c21 | 104% (inactive)
Nc1nc2ccc(-c3nc4ccc5[nH]ncc5c4c4c3CCC4)cc2s1 | 19.6% (inactive)
COC(=S)SCN(CSC(=S)OC)c1ccc(Cl)cc1 | 73.4% (inactive)
CCCCCCCCSC1=CC(=O)C(OC)=C(OC)C1=O | -48.7% (active)
COc1ccc(C(=O)/C=C/c2c(Cl)c3c(c(OC)c2Cl)OCC(=O)N3)cc1 | -36.1% (active)
O=C1/C(=C/c2ccccc2)CN(CCC(=O)N2C/C(=C\c3ccccc3)C(=O)/C(=C/c3ccccc3)C2)C/C1=C\c1ccccc1 | -51.4% (active)
O=C1C=CC(=O)c2c1nc1n2CCCC1 | 48.8% (inactive)
COc1cccc(NC(=O)c2sc3nc4c(cc3c2N)CN(Cc2ccccc2)CC4)c1 | 67.4% (inactive)
Cc1cc(Nc2nc(N3CCN(C)CC3)nc3ccccc23)n[nH]1 | 73% (inactive)
Clc1ccc(-c2nnc(COc3ccccc3Cl)o2)cc1 | 81.5% (inactive)
CN1CCN(Cc2ccc(NC(=O)c3cncc(C#Cc4cnc(N)c5cccnc45)c3)cc2C(F)(F)F)CC1 | -76.6% (active)

Structure (SMILES) | growth
CCC(C)[C@@H]1NC(=O)[C@@H]2CCCN2C(=O)[C@H](Cc2ccccc2)NC(=O)[C@@H]2CCCN2C(=O)[C@H](Cc2ccccc2)NC(=O)[C@@H]2CCCN2C(=O)[C@H](Cc2ccccc2)NC1=O (stereo not given in full) | 103% (inactive)
CC[C@H](CO)Nc1nc(NCc2ccccc2)n2ncc(C(C)C)c2n1 | 4.45% (active)
CCN(CC)CC(O)c1cc(-c2ccc(Cl)cc2)nc2c(C)c(Cl)ccc12 (stereo not given) | -94.7% (active)
CC(=O)C1=C(O)C=C2Oc3c(C(=O)/C=C/c4cc(C(F)(F)F)cc(C(F)(F)F)c4)c(O)c(C)c(O)c3[C@]2(C)C1=O | -85.4% (active)
CNC(=O)c1cc(Oc2ccc3nc(NC(=O)Nc4ccc(CN5CCOCC5)c(C(F)(F)F)c4)sc3c2)ccn1 | 16.7% (inactive)
CC(=O)N1CC(Nc2ccc(OC(F)(F)F)cc2)=CC1=O | 43.7% (inactive)
COc1ccc(/C(=C/c2ccc3ccccc3c2)c2nn[nH]n2)cc1OC | 37.6% (inactive)
CC(=O)Oc1cc2cnc3c4cc(OC(C)=O)c(OC(C)=O)cc4ccc3c2cc1OC(C)=O | 10.6% (inactive)
O=C1CCc2c(sc3[nH]c(=S)n(Cc4ccccc4)c(=O)c23)C1 | 11.7% (inactive)
Cc1ccc(Nc2c(C(N)=O)cnc3ccc(-c4csc(N)n4)cc23)cc1 | 96.2% (inactive)
C=C1CC[C@@H]2[C@](C)(COC(C)=O)[C@H](OC(C)=O)CC[C@@]2(C)[C@@H]1CC(Nc1ccc(S(=O)(=O)Nc2ccc(Cl)nn2)cc1)C1=CCOC1=O (stereo not given in full) | -84.6% (active)
Nc1cccc(-c2nc3sccn3c2-c2ccnc(NCCCNS(=O)(=O)c3ccc(C(F)(F)F)cc3)n2)c1 | -30.2% (active)
COCCOC(=O)C1=C(C)NC(=S)NC1c1ccc2c(c1)OCO2 (stereo not given) | 101% (inactive)
O=C(Nc1cccc2c1C(=O)c1cccc(Nc3cccc4c3C(=O)c3cccc(NC(=O)c5ccccc5)c3C4=O)c1C2=O)c1ccccc1 | 98.1% (inactive)
C[C@@]1(N2C(=O)OC[C@@H]2c2ccccc2)C(=O)N([C@H](CC(=O)N2CCC(N3CCCCC3)CC2)C(=O)NCc2cccc(C(F)(F)F)c2)[C@@H]1/C=C/c1ccccc1 | -50.1% (active)
COc1cccc2c1C(=O)c1c(O)c3c(c(O)c1C2=O)C[C@@](O)(/C(C)=N/NC(=O)c1ccc(Cl)cc1)C[C@@H]3OC1CC(N)C(O)C(C)O1 (stereo not given in full) | -44.6% (active)
CCc1ccc(C(c2ccc(CC)cc2)C(Cl)(Cl)CCl)cc1 | 93.6% (inactive)
O=C1Nc2ccc(Br)cc2C12CC(c1ccccc1)=NN2 (stereo not given) | 51.9% (inactive)
Cc1ccc(Nc2nc(N)nc(Nc3ccc4ccccc4c3)n2)cc1 | 38.2% (inactive)
CN1CCN(Cc2ccc(NC(=O)c3[nH]ncc3Nc3ncnc4c3CCC4)cc2)CC1 | 7.49% (active)
